Experimental data: the supplement of paper PMC6089552
Among all 3,200 compounds or so, about 300 (9.4%) showed activity. The sample as a whole holds a higher share of actives than the screen did.

System: A673/TR/shEF
Experiment: cell viability (LOESS-normalised, relative to median of negative controls) (log2 ratio); higher = more viable cells (less compound effect), active = hit call of the paper (over 3 MAD below the median)
Conditions: treatment time: 72 h
Summary of the method: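 A673/TR/shEF Ewing sarcoma cells were plated at 1,500 per well in 384-well plates and cultured with or without doxycycline, added 24 h before compounds, to induce EWS-FLI1 shRNA knockdown. Library compounds at two or more concentrations, alongside DMSO controls, were applied for three days. Cell viability was measured by CellTiter-Glo luminescence on an Envision reader. Readings were LOESS-corrected per plate, divided by the median of negative controls and log2-transformed, and hits were wells lying at least three median absolute deviations from the median of all screened wells.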

[1] = 0.25 µM, library screen: screen1, EWS-FLI1 expression: high (no doxycycline)
[2] = 0.25 µM, library screen: screen1, EWS-FLI1 expression: low (doxycycline-induced shRNA knockdown)
[3] = 2.5 µM, library screen: screen1, EWS-FLI1 expression: high (no doxycycline)
[4] = 2.5 µM, library screen: screen1, EWS-FLI1 expression: low (doxycycline-induced shRNA knockdown)
[5] = 0.103 µM, library screen: screen3, EWS-FLI1 expression: high (no doxycycline)
[6] = 0.103 µM, library screen: screen3, EWS-FLI1 expression: low (doxycycline-induced shRNA knockdown)
[7] = 0.308 µM, library screen: screen3, EWS-FLI1 expression: high (no doxycycline)
[8] = 0.308 µM, library screen: screen3, EWS-FLI1 expression: low (doxycycline-induced shRNA knockdown)
[9] = 0.926 µM, library screen: screen3, EWS-FLI1 expression: high (no doxycycline)
[10] = 0.926 µM, library screen: screen3, EWS-FLI1 expression: low (doxycycline-induced shRNA knockdown)
[11] = 2.8 µM, library screen: screen3, EWS-FLI1 expression: high (no doxycycline)
[12] = 2.8 µM, library screen: screen3, EWS-FLI1 expression: low (doxycycline-induced shRNA knockdown)
[13] = 8.3 µM, library screen: screen3, EWS-FLI1 expression: high (no doxycycline)
[14] = 8.3 µM, library screen: screen3, EWS-FLI1 expression: low (doxycycline-induced shRNA knockdown)
[15] = 25 µM, library screen: screen3, EWS-FLI1 expression: high (no doxycycline)
[16] = 25 µM, library screen: screen3, EWS-FLI1 expression: low (doxycycline-induced shRNA knockdown)

Measured: cell viability (log2)

COc1ccccc1C1NC(=S)NC(C)=C1C(=O)Nc1cccc(Cl)c1 (stereo not drawn)
inactive: [1] 0.0961 | [2] 0.101 | [3] 0.0795 | [4] 0.0861

O=C(O)C(O)C(O)(Cc1ccc(O)cc1)C(=O)O (stereo not drawn)
inactive: [1] 0.147 | [2] 0.0709 | [3] 0.147 | [4] 0.089

C[C@@H]1CC[C@@]2(OC1)O[C@H]1C[C@H]3[C@@H]4CC[C@H]5C[C@@H](O)CC[C@]5(C)[C@H]4C[C@@H](O)[C@]3(C)[C@H]1[C@@H]2C
inactive: [1] 0.0822 | [2] 0.0668 | [3] 0.111 | [4] 0.136

COc1ccccc1C=CC(=O)O
inactive: [1] 0.0113 | [2] -0.0457 | [3] 0.102 | [4] 0.0515

O=C1C=CC(=C(c2ccc(O)cc2)c2ccc(O)cc2)C=C1
inactive: [1] 0.083 | [2] 0.0465 | [3] 0.0975 | [4] 0.0767

CN(C)c1ccc(C(=C2C=CC(=[N+](C)C)C=C2)c2ccc(N(C)C)cc2)cc1
active: [11] -0.295 | [12] -0.547 | [13] -2.54 | [14] -1.19 | [15] -4.26 | [16] -1.87
inactive: [5] 0.0956 | [6] -0.0594 | [1] 0.105 | [2] 0.00922 | [7] 0.0542 | [8] 0.0588 | [9] 0.098 | [10] 0.0226 | [3] 0.0691 | [4] 0.106

COc1ccc(-c2cc(=O)c3c(OC)cc(OC)cc3o2)cc1
inactive: [1] 0.0279 | [2] 0.0681 | [3] 0.0807 | [4] 0.22

CC(=O)Oc1cc(C)c2c(c1C(OC(C)=O)OC(C)=O)Oc1c(c(C)c(OC(C)=O)c3c1C(OC(C)=O)OC3=O)OC2=O (stereo not drawn)
inactive: [1] 0.0407 | [2] 0.0968 | [3] 0.0425 | [4] 0.133

CC1(C)CC[C@]2(C)CC[C@]3(C)C(=CC[C@@H]4[C@@]5(C)CC[C@H](O)C(C)(C)[C@@H]5CC[C@]43C)[C@@H]2C1
inactive: [1] 0.0903 | [2] 0.0065 | [3] 0.1 | [4] 0.118

COC1=C[C@@H](C)[C@@H]2C[C@H]3OC(=O)C[C@H]4C(C)=C(OC)C(=O)[C@H]([C@@]2(C)C1=O)[C@@]34C
inactive: [1] 0.0742 | [2] 0.006 | [3] 0.146 | [4] 0.0264

Cc1ccc(C(=O)Nc2ccc(CN3CCN(C)CC3)c(C(F)(F)F)c2)cc1C#Cc1cnc2cccnn12
active: [9] -0.202 | [11] -0.252 | [13] -0.655 | [14] -0.442 | [15] -1.59 | [16] -1.35
0.218: [10]
inactive: [5] -0.0141 | [6] 0.111 | [7] -0.0138 | [8] 0.169 | [12] 0.093

CC(C)c1c(O)ccc2c1CCC1[C@@](C)(C(=O)O)CCC[C@]21C (stereo partly drawn)
inactive: [1] 0.0397 | [2] 0.152 | [3] 0.0988 | [4] 0.234

C=C(C)/C=C1/C=CC(=O)C(C)=C1
inactive: [1] 0.0888 | [2] 0.0664 | [3] 0.0231 | [4] 0.158

CCCSc1ccc2nc(NC(=O)OC)[nH]c2c1
inactive: 0.025 µM, library screen: screen2, EWS-FLI1 expression: high (no doxycycline) 0.0864 | 0.025 µM, library screen: screen2, EWS-FLI1 expression: low (doxycycline-induced shRNA knockdown) 0.0115 | [5] 0.197 | [6] -0.0327 | [2] -0.0499 | 0.25 µM, library screen: screen2, EWS-FLI1 expression: high (no doxycycline) 0.0348 | 0.25 µM, library screen: screen2, EWS-FLI1 expression: low (doxycycline-induced shRNA knockdown) 0.051 | [7] 0.0506 | [8] 0.123 | [9] 0.0609 | [10] 0.0788 | 2.5 µM, library screen: screen2, EWS-FLI1 expression: high (no doxycycline) 0.158 | 2.5 µM, library screen: screen2, EWS-FLI1 expression: low (doxycycline-induced shRNA knockdown) 0.0631 | [12] 0.00738
active: [1] -0.206 | [3] -1.99 | [4] -1.04 | [11] -0.524 | [13] -1.81 | [14] -0.886 | 25 µM, library screen: screen2, EWS-FLI1 expression: high (no doxycycline) -1.74 | 25 µM, library screen: screen2, EWS-FLI1 expression: low (doxycycline-induced shRNA knockdown) -0.157 | [15] -2.99 | [16] -1.16

CCCOc1ccc2nc(NC(=O)OC)[nH]c2c1
active: [3] -0.659
inactive: [1] 0.0532 | [2] 0.106 | [4] -0.0137

CCCCOc1ccc(CC(=O)NO)cc1
inactive: [1] 0.0397 | [2] 0.0519 | [3] 0.124 | [4] 0.116

O=c1cccc2c([C@H]3Oc4cc(O)cc(O)c4C[C@H]3O)cc(O)c(O)c2c1O
inactive: [1] 0.06 | [2] 0.00163 | [3] 0.108 | [4] 0.0999

N#C/C(=C\c1cc(Cl)cc(Cl)c1)c1cccnc1
inactive: 0.025 µM, library screen: screen1, EWS-FLI1 expression: high (no doxycycline) 0.0512 | 0.025 µM, library screen: screen1, EWS-FLI1 expression: low (doxycycline-induced shRNA knockdown) 0.0254 | [1] 0.126 | [2] 0.0849 | [3] 0.0839 | [4] 0.0837 | 25 µM, library screen: screen1, EWS-FLI1 expression: high (no doxycycline) -0.0133 | 25 µM, library screen: screen1, EWS-FLI1 expression: low (doxycycline-induced shRNA knockdown) 0.21

CC(C)c1ccc2c(c1)CC[C@@]1(C)[C@](C)(C(N)=O)CCC[C@]21C
inactive: [1] 0.0259 | [2] 0.0473 | [3] 0.108 | [4] 0.0563

CC(=O)O[C@H]1CC[C@@]2(C)C(CC[C@]3(C)C2CC=C2C4CC(C)(C)CC[C@]4(C)CCC23C)C1(C)C (stereo partly drawn)
inactive: [1] 0.05 | [2] 0.112 | [3] 0.0854 | [4] 0.111

COc1ccc(OC)c(CN2CCN(Cc3cc(OC)c(OC)cc3OC)CC2)c1
active: [1] -0.103
inactive: [2] 0.113 | [3] 0.0261 | [4] -0.0111
